From ChEMBL document CHEMBL3988442, “University of Dundee, Small-Polar-MMV Screening Library” (2021)
For some assays here: Measured potencies and affinities stand elsewhere.

Legend:
Parameters in all cases: scale not given: direction of the effect not stated beside the values
[1] = molecular target: Protein translocase subunit SecA (Escherichia coli (strain K12)) (UniProt P10408); assay: Assay to Identify E. coli SecA ATPase Inhibitors; format: functional; settings: 30 µM
[2] = molecular target: T1, Ubiquitin-activating enzyme e1, putative (Leishmania donovani (strain BPK282A1)) (UniProt E9BSI1); assay: Leishmania donovani Ubiquitin Activating Enzyme (LdE1); format: functional; settings: 30 µM
T1 sequence (whole entry): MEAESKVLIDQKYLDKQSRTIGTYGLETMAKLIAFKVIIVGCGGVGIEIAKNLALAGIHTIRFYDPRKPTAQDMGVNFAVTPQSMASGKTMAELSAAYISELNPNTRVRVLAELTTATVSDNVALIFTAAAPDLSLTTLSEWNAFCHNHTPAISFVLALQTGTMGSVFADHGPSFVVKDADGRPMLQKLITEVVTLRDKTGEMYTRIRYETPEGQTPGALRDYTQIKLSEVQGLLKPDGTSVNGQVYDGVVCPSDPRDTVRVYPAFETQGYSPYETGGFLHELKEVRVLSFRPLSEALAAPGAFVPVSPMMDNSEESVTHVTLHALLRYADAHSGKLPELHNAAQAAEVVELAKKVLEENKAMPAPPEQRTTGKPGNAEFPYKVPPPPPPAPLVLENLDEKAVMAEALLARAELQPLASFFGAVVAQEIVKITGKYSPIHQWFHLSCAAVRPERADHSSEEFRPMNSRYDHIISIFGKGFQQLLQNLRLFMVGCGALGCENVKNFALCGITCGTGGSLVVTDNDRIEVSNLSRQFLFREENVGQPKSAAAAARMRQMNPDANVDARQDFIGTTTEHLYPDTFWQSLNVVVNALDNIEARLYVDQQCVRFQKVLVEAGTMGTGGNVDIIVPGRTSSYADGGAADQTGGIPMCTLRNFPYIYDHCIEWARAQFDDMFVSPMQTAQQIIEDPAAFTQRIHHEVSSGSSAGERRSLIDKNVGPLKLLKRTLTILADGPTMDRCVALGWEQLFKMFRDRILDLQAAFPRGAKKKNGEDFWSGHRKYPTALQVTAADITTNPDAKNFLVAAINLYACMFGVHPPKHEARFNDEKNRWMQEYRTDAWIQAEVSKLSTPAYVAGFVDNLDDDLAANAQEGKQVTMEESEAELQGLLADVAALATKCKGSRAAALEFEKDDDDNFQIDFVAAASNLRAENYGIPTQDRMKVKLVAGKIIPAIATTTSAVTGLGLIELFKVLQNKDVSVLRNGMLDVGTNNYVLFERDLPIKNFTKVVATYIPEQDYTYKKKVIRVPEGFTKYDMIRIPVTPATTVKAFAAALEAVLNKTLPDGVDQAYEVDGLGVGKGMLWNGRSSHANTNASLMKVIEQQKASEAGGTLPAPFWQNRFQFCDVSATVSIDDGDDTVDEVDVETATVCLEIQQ

[3] = molecular target: AMP-activated protein kinase, AMPK (Homo sapiens) (UniProt P54646+O43741+P54619+Q9UGJ0+Q9Y478+Q13131+Q9UGI9); assay: AMP-dependent Kinase enzyme assay. An in vitro enzyme assay that detects ADP turnover that is directly proportional to AMPK activity. This uses naive AMPK that is activated during the assay with MK-8722; format: functional; settings: 30 µM
[4] = molecular target: Sialic acid-binding Ig-like lectin 9 (Homo sapiens) (UniProt Q9Y336); assay: Hs-Siglec9 ALPHAscreen SOP 20170721; settings: 10 µM
Chain of Sialic acid-binding Ig-like lectin 9 (Homo sapiens) (Q9Y336 whole entry): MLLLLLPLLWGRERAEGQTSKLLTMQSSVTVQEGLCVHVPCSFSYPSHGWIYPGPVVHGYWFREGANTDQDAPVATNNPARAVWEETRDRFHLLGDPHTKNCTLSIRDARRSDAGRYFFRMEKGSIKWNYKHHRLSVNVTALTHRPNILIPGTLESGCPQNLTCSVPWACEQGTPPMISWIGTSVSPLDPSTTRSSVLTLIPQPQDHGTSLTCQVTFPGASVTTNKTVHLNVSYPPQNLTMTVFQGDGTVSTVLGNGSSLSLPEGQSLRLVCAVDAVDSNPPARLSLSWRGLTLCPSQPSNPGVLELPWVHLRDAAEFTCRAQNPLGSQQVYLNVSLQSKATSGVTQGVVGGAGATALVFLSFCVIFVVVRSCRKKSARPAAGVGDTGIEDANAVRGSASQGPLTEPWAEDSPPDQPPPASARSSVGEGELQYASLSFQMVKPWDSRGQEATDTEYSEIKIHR

[5] = test system: Trypanosoma cruzi; assay: Trypanosoma cruzi phosphomannomutase and mannose-1-phosphate guanylyltransferase assay; format: functional; settings: 10 µM
[6] = molecular target: T2, Arginase-2, mitochondrial (Homo sapiens) (UniProt P78540); assay: in vitro enzyme assay to detect the production of urea directly proportional to the activity of Arginase II; format: functional; settings: 33.3 µM; also: in the data most compounds retested in dose-response had high values
T2 sequence (whole entry): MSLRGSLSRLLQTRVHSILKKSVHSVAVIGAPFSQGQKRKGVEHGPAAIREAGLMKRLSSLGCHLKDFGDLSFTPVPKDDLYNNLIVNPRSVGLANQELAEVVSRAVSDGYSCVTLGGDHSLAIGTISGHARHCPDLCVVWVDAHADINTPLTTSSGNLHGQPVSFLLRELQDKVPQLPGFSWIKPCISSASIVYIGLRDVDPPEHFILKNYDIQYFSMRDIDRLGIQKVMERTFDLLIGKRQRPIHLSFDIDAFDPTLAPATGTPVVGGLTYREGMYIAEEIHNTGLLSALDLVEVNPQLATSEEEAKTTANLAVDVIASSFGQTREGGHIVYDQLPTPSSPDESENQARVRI

[7] = molecular target: T3, Proteasome subunit beta (Trypanosoma cruzi) (UniProt O96673); assay: Trypanosoma cruzi proteasome chymotrypsin-like activity (TcProtChymo) assay.; also: in the data most compounds retested in dose-response had high values; format: functional; settings: 9.37 µM
T3 sequence (whole entry): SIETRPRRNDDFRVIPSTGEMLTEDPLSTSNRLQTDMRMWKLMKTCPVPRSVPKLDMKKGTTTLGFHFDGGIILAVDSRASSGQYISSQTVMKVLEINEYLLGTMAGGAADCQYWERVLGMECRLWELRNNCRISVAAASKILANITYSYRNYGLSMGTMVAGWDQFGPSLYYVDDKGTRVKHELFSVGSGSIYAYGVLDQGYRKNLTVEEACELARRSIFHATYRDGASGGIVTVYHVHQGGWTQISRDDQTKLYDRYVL

[8] = species: Homo sapiens; assay: To identify inhibition of the IFN signalling (Jak-Stat) pathway via expression of an eGFP reporter gene under the control of an IFN-stimulated response element (ISRE) containing MxA promoter.; format: functional; settings: 30 µM
[9] = molecular target: T4, Tyrosyl-tRNA synthetase, putative (Trypanosoma cruzi (strain CL Brener)) (UniProt Q4DSP6); assay: Trypanosoma cruzi tyrosyl tRNA synthetase (TcYRS) _High Tyrosine SOP; format: functional; settings: 30 µM; also: in the data most compounds retested in dose-response had high values
T4 sequence (whole entry): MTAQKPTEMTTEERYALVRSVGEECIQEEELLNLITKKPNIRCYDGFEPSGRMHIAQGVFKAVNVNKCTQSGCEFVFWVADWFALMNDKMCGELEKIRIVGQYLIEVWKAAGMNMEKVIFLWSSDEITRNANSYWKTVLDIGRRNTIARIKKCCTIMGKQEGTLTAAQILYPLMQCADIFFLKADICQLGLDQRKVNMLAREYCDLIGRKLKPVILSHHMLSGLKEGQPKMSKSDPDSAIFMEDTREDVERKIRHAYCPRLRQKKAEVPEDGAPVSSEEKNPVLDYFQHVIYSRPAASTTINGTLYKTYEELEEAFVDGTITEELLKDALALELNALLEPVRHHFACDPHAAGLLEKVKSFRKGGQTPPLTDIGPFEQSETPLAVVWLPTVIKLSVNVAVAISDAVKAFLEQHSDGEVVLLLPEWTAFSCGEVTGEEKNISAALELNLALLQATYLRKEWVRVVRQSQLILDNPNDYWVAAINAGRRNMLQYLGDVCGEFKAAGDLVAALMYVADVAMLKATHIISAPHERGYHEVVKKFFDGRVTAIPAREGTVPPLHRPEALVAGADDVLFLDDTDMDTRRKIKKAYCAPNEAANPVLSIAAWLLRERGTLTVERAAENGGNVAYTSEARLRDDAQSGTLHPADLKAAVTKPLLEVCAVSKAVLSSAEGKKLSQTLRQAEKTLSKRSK

[10] = molecular target: T4, Tyrosyl-tRNA synthetase, putative (Trypanosoma cruzi (strain CL Brener)); assay: Trypanosoma cruzi tyrosyl tRNA synthetase (TcYRS) SOP; format: functional; settings: 30 µM
[11] = molecular target: Chromo domain-containing protein 1 (Saccharomyces cerevisiae (strain ATCC 204508 / S288c) (Baker's yeast)) (UniProt P32657); assay: ScCHD-1 Enzyme Inhibition Assay; format: functional; settings: 30 µM; also: in the data most compounds retested in dose-response had high values
Chain of Chromo domain-containing protein 1 (Saccharomyces cerevisiae (strain ATCC 204508 / S288c) (Baker's yeast)) (P32657 whole entry, the tested form may be a part): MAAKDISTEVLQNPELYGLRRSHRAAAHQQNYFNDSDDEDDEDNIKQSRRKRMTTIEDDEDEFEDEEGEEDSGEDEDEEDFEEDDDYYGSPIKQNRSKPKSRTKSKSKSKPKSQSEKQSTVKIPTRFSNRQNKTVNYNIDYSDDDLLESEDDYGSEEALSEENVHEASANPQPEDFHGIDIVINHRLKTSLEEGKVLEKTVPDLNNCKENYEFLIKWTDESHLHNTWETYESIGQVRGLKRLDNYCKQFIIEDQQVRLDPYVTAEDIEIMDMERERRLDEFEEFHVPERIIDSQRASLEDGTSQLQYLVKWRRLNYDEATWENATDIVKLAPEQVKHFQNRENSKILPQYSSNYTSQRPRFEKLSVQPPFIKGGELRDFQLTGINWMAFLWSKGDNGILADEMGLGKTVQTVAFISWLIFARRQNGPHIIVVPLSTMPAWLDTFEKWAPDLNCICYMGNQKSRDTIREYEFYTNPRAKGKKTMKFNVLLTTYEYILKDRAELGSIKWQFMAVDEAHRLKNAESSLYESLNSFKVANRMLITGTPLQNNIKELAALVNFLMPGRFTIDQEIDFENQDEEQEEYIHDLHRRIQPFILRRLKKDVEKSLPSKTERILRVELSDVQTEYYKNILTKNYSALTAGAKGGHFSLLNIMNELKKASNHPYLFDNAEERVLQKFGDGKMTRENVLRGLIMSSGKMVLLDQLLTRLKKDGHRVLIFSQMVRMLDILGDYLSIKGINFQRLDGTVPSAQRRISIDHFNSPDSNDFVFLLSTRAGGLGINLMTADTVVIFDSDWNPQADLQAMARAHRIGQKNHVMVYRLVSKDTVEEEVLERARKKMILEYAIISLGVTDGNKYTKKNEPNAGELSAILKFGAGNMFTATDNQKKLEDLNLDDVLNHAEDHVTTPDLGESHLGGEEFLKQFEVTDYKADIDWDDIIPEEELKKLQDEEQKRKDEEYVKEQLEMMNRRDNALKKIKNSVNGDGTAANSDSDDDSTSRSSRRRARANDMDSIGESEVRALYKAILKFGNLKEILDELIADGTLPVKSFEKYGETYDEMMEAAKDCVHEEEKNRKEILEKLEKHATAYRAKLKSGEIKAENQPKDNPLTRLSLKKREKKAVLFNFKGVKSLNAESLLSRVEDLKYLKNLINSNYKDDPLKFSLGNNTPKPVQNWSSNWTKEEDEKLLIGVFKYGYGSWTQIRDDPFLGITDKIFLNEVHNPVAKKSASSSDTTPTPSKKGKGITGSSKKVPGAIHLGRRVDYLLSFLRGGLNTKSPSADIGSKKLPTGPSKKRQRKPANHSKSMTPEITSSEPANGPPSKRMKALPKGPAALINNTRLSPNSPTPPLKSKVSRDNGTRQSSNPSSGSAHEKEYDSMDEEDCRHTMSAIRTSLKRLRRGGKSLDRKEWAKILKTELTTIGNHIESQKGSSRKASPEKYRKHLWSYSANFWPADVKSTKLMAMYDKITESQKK

Chain of Protein translocase subunit SecA (Escherichia coli (strain K12)) (P10408 whole entry): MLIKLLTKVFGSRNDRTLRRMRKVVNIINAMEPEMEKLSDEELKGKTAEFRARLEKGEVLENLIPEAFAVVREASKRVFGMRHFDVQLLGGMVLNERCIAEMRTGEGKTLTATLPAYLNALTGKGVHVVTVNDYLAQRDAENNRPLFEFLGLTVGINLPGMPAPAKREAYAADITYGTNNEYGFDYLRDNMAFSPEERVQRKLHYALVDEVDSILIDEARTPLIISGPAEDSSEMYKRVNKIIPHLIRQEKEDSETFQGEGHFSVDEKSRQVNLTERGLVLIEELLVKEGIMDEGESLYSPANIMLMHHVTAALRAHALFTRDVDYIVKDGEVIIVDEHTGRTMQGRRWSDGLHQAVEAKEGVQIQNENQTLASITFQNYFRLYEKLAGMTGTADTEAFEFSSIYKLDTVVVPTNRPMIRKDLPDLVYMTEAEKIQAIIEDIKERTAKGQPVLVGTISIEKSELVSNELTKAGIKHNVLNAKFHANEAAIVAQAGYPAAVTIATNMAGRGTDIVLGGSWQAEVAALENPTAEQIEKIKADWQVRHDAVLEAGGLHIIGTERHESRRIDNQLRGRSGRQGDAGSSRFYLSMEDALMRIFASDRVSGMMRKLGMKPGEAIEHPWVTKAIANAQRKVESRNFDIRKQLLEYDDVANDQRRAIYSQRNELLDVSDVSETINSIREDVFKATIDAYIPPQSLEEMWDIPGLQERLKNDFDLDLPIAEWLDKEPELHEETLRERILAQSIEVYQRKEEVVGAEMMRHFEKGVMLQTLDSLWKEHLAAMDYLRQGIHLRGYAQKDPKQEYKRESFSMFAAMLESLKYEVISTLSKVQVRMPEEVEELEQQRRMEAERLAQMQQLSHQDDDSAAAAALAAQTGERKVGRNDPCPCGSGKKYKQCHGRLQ

Compound | Percent Effect [1] [%] | Percent Effect [2] [%] | Percent Effect [3] [%] | Percent Effect [4] [%] | Percent Effect [5] [%] | Percent Effect [6] [%] | Percent Effect [7] [%] | Percent Effect [8] [%] | Percent Effect [9] [%] | Percent Effect [10] [%] | Percent Effect [11] [%]
Cc1ccc(OCCC(=O)NC2CCc3nccn3C2)cc1 (configuration not stated) | -6 | 0 | 7.39 | 1.52 | -1.07 | -13 | 17.6 | -12.9 | 5.32 | 13 | -2.38
CCOc1cccc(C(=O)N2CCN(c3nccc(OC)n3)CC2)c1 | -7.2 | 5.26 | 10.4 | -5.48 | -7 | 1.8 | 6.51 | 16.4 | -1.48 | 1.24 | -2.73
Cc1cnn(CC2CCCN2C(=O)CCc2ccsc2)c1 (configuration not stated) | -4.66 | 7.79 | 3.01 | 4.3 | 3.82 | 2.32 | 0.242 | 15.8 | 1.91 | 7.06 | -15.5
Cc1ncsc1C(=O)NCCn1nc2ccccn2c1=O | -2.94 | 13.5 | 0.246 | -6.32 | -3.44 | 2.03 | 2.51 | 13.6 | 8.91 | 15.8 | -7.12
Cc1cnc2c(c1NCc1ccncc1)c(=O)n(C)c(=O)n2C | -2.14 | 0 | 5.25 | -12.3 | -5.68 | -11.4 | 17.6 | 29.2 | 4.3 | 10 | -2.51
COc1cc(CNC(=O)Nc2cc(C(F)(F)F)c[nH]c2=O)ccn1 | -3.54 | 13.2 | 2.48 | 10.4 | 1.13 | -3.06 | 12.7 | 7.49 | 0.49 | 12.2 | -11.3
COCCOCC(=O)Nc1ccc(C)cc1F | -1.36 | 2.63 | 5.59 | -0.498 | 3.21 | 0 | 9.11 | -16.7 | 2.13 | 2.6 | 2.83
O=C([C@@H]1COC[C@H]2CN(C3CCOCC3)C[C@H]21)N1CCCCO1 | 0.287 | 13.3 | -0.78 | -8.11 | 0.386 | -46.4 | 6.67 | 7.44 | 2.08 | 20 | -6.62
CN(C)C(=O)c1ccc(CNC(=O)NCCN(C)C2CCCC2)cc1 | -0.464 | 16.2 | -9.52 | -5.04 | -3.87 | -2.81 | 5.41 | 22.8 | 7.39 | 18.5 | -6.9
OC(COCc1cccs1)CN1CCC(c2ccn[nH]2)CC1 (configuration not stated) | 0.446 | 15.2 | -3.7 | -4.14 | -8.03 | 3.42 | 8.6 | 16.3 | -2.46 | 8.86 | -3.55
CN(C)C(=O)N1C[C@@H]2COC[C@]2(CNS(C)(=O)=O)C1 | -1.78 | -2.7 | 5.5 | 5.41 | -1.27 | 2.87 | 16.8 | -0.0949 | 0 | -5.13 | 3.04
CC(C)c1noc(CN(Cc2ccccc2F)C2CC2)n1 | -1.22 | 15.6 | -0.613 | 8.23 | 3.64 | -75.9 | 22.5 | 10.9 | 7.53 | 18.5 | -1.83
O=C(Cn1cc(C(=O)O)ccc1=O)NCc1ccc(F)c(Cl)c1 | -2.28 | 9.33 | -1.08 | -0.406 | 4.91 | -6.87 | 11.7 | 27 | 4.23 | 12.8 | -7.6
Cc1ccc(NC(=O)NC(C)C(=O)N2CCS(=O)(=O)CC2)cc1 (configuration not stated) | -3.85 | 5.41 | 2.74 | 5.55 | -1.74 | -11.9 | 12.4 | 11.4 | -0.529 | 12.2 | -2.08
COCCNC(=O)CCc1c(C)nn(-c2nc(C)c(C)c(=O)[nH]2)c1C | 0.376 | 7.79 | -3.21 | -3.83 | -7 | 23.9 | 8.01 | 4.73 | 8.47 | 14.1 | -7.76
CN(c1ccc(F)c(F)c1)S(=O)(=O)c1cc(C(=O)O)cs1 | -0.362 | -5.41 | -0.676 | 1.81 | -6.32 | -1.6 | -5.95 | 10.4 | -0.493 | -1.24 | -2.7
CC(NC(=O)CCOc1ccccc1Cl)c1nnc2n1CCC2 (configuration not stated) | -2.36 | 10.8 | -3.16 | -0.604 | 6.51 | -2 | 5.77 | 6.7 | 5.42 | 16.1 | -6.83
O=C(CNCCn1cccn1)NCC1(c2ccccc2)CC1 | -0.0759 | -2.6 | 8.25 | 8.53 | 1.27 | 1.47 | -3.96 | 7.94 | 3.81 | 7.06 | -6.43
c1ccc(-c2nc(CNC3CCc4ncnn4C3)co2)cc1 (configuration not stated) | -6.67 | 20.8 | -3.92 | 12.6 | 7.68 | -3.92 | 3.21 | 9.63 | 8.74 | 19.5 | -7.68
O=c1nc(SCc2ccncc2)c2c(n1CCO)CCCC2 | -0.843 | 16.4 | -2.68 | 11.4 | 3.92 | 19.6 | 21.8 | 19.8 | 3.23 | 7.5 | -7.55
COCCC(=O)N1CCC(c2noc3nc(C)cc(C(F)(F)F)c23)CC1 | -0.633 | 6.76 | 7.83 | 4.3 | -6.13 | -2.55 | 13.1 | 8.05 | 2.15 | 6.49 | 9.94
N#Cc1ccc(CNCC2CCN(CCO)CC2)cc1 | -1.19 | 5.48 | -0.789 | -1.57 | -7.05 | 5 | 9.58 | 11.5 | 0 | 10 | -2.99
